The first test deals with HDHD2. Description: pooled miR-30 sensor sort-seq; sequence = guide strand. Particulars: shRNA.
The sequence TTTCTTCATCTGATGCTCGATA gave a sensor-assay potency score (higher = more potent) of -0.755.

Sequence TTCCGCTCTAGTAAACTTCTGG had a sensor-assay potency score (higher = more potent) of 0.0507.

Regarding TTCCTTTGAAATCAGGTAGTGC, the sensor-assay potency score (higher = more potent) is -0.746.

In turn, TTTGAAATCAGGTAGTGCCCGA returned a sensor-assay potency score (higher = more potent) of -0.154.

Sequence TTGCTATCAGAGGTGCTCCATC yielded a sensor-assay potency score (higher = more potent) of -0.808.

Sequence TCAACTAGCAGCATGGGTCTGA came in with a sensor-assay potency score (higher = more potent) of 0.908.

TAAACTTCTGGCTGCAGTCAGA returned a sensor-assay potency score (higher = more potent) of -0.973.

Take TAACAGGTCTTGCTTGCTCTCT: the sensor-assay potency score (higher = more potent) is -0.886.

The target of the next test is HEATR8. The test is described as above. The settings on record: shRNA.
The sequence TACCACTCCAGCACCGAGCTGA came in with a sensor-assay potency score (higher = more potent) of -0.0285.

For the sequence TAACAGGGTCTTCACACACTTC, the sensor-assay potency score (higher = more potent) is -1.46.

In the case of TTCAGGTTCAGCTTGGAGGTGT, the sensor-assay potency score (higher = more potent) was 0.381.

Regarding TTGGCGGTCTTCTCAGACCTGC, the sensor-assay potency score (higher = more potent) is -0.945.

TTGAGTGATGGTCACGCTCAAA came in with a sensor-assay potency score (higher = more potent) of -1.7.

TTCTTTATCATGGTCTTCTTTT came in with a sensor-assay potency score (higher = more potent) of -1.04.

Sequence TTGGTCTCTTCCTTATCTCTGG came in with a sensor-assay potency score (higher = more potent) of -0.426.

Sequence TTGAACTTGTGCTCCAGGTGGT displayed a sensor-assay potency score (higher = more potent) of 0.565.

Take TAACACACCCATGAGTTCCCGT: the sensor-assay potency score (higher = more potent) is -0.71.

For the sequence TTCACCACTTTCACCACCCAGC, the sensor-assay potency score (higher = more potent) is -0.301.

For the sequence AACATGACTGAGCACTTCCGGA, the sensor-assay potency score (higher = more potent) is -0.961.

The sequence TTCAACACAGAGACATTGGTGT gave a sensor-assay potency score (higher = more potent) of 0.958.

In a further test the target is HECTD1. Described as above. Particulars: shRNA.
Turning to TAGAGTTGAACAACCAGTGGTA, the sensor-assay potency score (higher = more potent) was found to be 0.312.

On to TTAATTGTTCACACCAGTCTGG, for which the sensor-assay potency score (higher = more potent) is -0.677.

On to TAAGAGGTCGTTGTGAAGCTGC, for which the sensor-assay potency score (higher = more potent) is -0.0408.

As for TAAGTCCTCATCATCATCGAGC, the sensor-assay potency score (higher = more potent) was -0.93.

TGCATCAGTAGCATCAACCTTG registered a sensor-assay potency score (higher = more potent) of 0.0486.

Take TAGCACATAATCATCATCCCAT: the sensor-assay potency score (higher = more potent) was found to be 0.659.

As for TTGACTACAATCTTGTTTCATA, the sensor-assay potency score (higher = more potent) is -0.725.

TTAACTTTCGAATTAACGCAAC: the sensor-assay potency score (higher = more potent) is -1.04.

On to TTTACTTCGAATACAATCTATA, for which the sensor-assay potency score (higher = more potent) is -1.13.

Take TTGCGTACAACCGTGAGCCTGG: the sensor-assay potency score (higher = more potent) amounted to 0.726.

Take TCGAATACAATCTATAAGCTGC: the sensor-assay potency score (higher = more potent) was 0.194.

Another test has as its target HEPH. The test is described as above. The settings on record: shRNA.
As for TACAGCTTTCTTGTATCTGGAA, the sensor-assay potency score (higher = more potent) was -0.122.

The sequence TTGCGTCGTAGCTTTCTCTGTC came in with a sensor-assay potency score (higher = more potent) of 0.593.

In the case of AATGTAACCATAACTGTCCTTC, the sensor-assay potency score (higher = more potent) was -0.181.

Turning to TATCCTCTGAAAGCAGTCGGAA, the sensor-assay potency score (higher = more potent) is -1.21.

Regarding TTTCTGTGCACACATGTTCAGC, the sensor-assay potency score (higher = more potent) was -0.645.

Sequence TGATATAGTAGATTCTTGCAGC displayed a sensor-assay potency score (higher = more potent) of -0.0504.

As for TTGTCAGACTTTAAGAAGCTGG, the sensor-assay potency score (higher = more potent) is -0.791.

For the sequence TATGTCACTGTCCAGAGGCTGG, the sensor-assay potency score (higher = more potent) was -1.3.

Regarding TATAGTAGATTCTTGCAGCTTG, the sensor-assay potency score (higher = more potent) stood at 0.849.

The values are drawn from the OligoGym collection.
Further: reference of the scale not given here.
